# Several values for one entry are separate records, joined by “and”; a condition that tells them apart may be missing. Identical values can stand only once. Screen size: about 16,000 compounds; about 5,800 (36%) were called active. About 23% were inconclusive and are not listed. The call rests on the fitted dose curve; in most records, active means well fitted curve in the direction sought with a large enough effect; inconclusive means small, poorly fitted or top-dose-only effect, or effect the other way; inactive means no such curve, though single readings can be large or run the other way. This is one part of the list. Some structures have more than one record in an assay (separate samples or runs), and their calls can disagree.
# Target: Cytochrome P450 2C19 (Homo sapiens) (UniProt P33261)
# Assay: Cytochrome panel assay with activity outcomes
# Details: recombinant CYP, pro-luciferin dealkylation, luminescence, p450-cyp2c19; series mostly up to 57.1 µM
# On the % scale 0 is the no-effect control and ±100 the full control effect.
# Cytochrome P450 2C19 (Homo sapiens), sequence (P33261 whole entry, looked up): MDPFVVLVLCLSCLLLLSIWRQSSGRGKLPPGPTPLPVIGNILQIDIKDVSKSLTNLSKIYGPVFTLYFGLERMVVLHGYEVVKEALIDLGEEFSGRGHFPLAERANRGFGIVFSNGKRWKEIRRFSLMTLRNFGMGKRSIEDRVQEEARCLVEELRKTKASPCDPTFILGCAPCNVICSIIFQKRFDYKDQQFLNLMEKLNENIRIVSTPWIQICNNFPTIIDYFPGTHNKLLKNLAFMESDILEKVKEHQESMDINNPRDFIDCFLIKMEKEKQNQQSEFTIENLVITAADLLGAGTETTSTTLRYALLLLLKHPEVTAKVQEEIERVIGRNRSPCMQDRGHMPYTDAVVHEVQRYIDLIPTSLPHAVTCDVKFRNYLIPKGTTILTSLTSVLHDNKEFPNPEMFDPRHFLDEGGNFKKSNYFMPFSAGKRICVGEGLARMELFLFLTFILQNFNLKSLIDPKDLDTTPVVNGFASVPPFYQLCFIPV
SMILES,"activity, negative = inhibition",AC50
O=C1C=CC(=O)c2c1ccc1c2ccc2ccccc21,–,1.58 µM (active)
C=C[C@]12CN(C)[C@H]3C1[C@@]1(C(=O)Nc4ccccc41)[C@H]1C[C@H]2[C@H]3CO1,12.4% [at 25.6 µM] (inactive),–
CCN1C[C@@]2(COC)CC[C@H](OC)[C@]34[C@@H]1[C@]1(OCO[C@@]15C[C@@H](OC)C1C[C@H]3[C@H]5[C@@H]1OC)[C@H](O)[C@@H]24,–,inactive
CCN1C[C@]2(C)CC[C@H](O)[C@@]34[C@@H]5CC6[C@@H](OC)C[C@@](O)([C@@H]5[C@@H]6O)[C@H](C[C@@H]23)[C@H]14,–,inactive
C[C@@]12CC[C@@H]3[C@@H](CC[C@H]4C[C@@H](O)CC[C@]43C)[C@H]1CC[C@@H]2c1cc(C(F)(F)F)n[nH]1,–,2.51 µM (active)
CCN(CC)CCO[C@H]1CC[C@@]2(C)C(=CC[C@@H]3[C@H]2CC[C@]2(C)C(=O)CC[C@H]32)C1,–,inactive
CN(C)CCCc1c[nH]c2ccccc12,-13.7% [at 11.4 µM] (inactive),–
COc1cc2c(cc1O)C[C@@H]1c3c(cc(O)c(OC)c3-2)CCN1C,12.7% [at 11.4 µM] (inactive),–
Cc1c2ccncc2c(C)c2c1[nH]c1ccccc12,–,3.16 µM (active)
COc1cc2c(cc1OC)[C@@]13CCN4CC5=CCO[C@H](CC(=O)O)[C@@H]([C@H]1N2)[C@H]5C[C@H]43,-11.9% [at 11.4 µM] (inactive),–
CC[C@@](O)(C(=O)O)c1cc2n(c(=O)c1CO)Cc1cc3ccccc3nc1-2,16.3% [at 11.4 µM] (inactive),–
Cn1c(=O)c2[nH]cnc2n(C)c1=O.[CH2-][C@H](Cc1cccc2cc(C(=O)O)c(=O)oc12)OC.[Hg].[OH-],27.4% [at 11.4 µM] (inactive),–
O=NN(Cc1ccc(Cl)cc1)[C@@H](C(=O)O)c1ccccc1,–,0.398 µM (active)
COc1ccccc1CN1CCCC2(CCN(C(=O)Oc3ccccc3)CC2)C1,–,inactive
Cc1c([C@@H](C)[C@H]2NC[C@H](C)C[C@@H]2O)ccc2c1C[C@@H]1[C@H]2CC=C2C[C@@H](O)CC[C@@]21C,26.3% [at 11.4 µM] (inactive),–
CCN1C[C@]2(COC)CC[C@H](O)[C@@]34[C@@H]5C[C@H]6[C@@H](OC)[C@H]5[C@](O)(C[C@@H]6OC)[C@@](O)([C@@H](OC)[C@H]23)[C@@H]14,–,inactive
COc1ccc2[nH]cc(C3=CCNCC3)c2c1,–,inactive
Cc1ccc2c(c1)C1CN(C)CCC1N2C(=O)Nc1cccc(Cl)c1 (stereo not given),–,25.1 µM (active)
N[C@H](Cc1o[nH]c(=O)c1Cl)C(=O)O,–,1.26 µM (active)
C[C@]12CC[C@H](O)CC1=CC[C@@H]1[C@H]2CC[C@]2(C)C(=O)CC[C@H]12,–,inactive
C[C@@]12CC[C@@H]3c4ccc(O)cc4CC[C@H]3[C@H]1CC[C@H]2O,–,inactive
Oc1ccc(CCNCc2cc3c(cc2Br)OCO3)cc1,–,5.01 µM (active)
O=S(=O)(c1ccccc1)N1CCCCC1c1cccnc1 (stereo not given),–,10 µM (active)
CN(C)C=C1C(=O)N(C2CCCCC2)C(=O)N(C2CCCCC2)C1=O,–,20 µM (active)

SMILES,"activity, negative = inhibition",AC50
O=C1NCN(c2ccccc2)C12CCN(C[C@H]1COc3ccccc3O1)CC2,–,7.94 µM (active)
O=C(Nc1ccc(Cl)cc1C(=O)c1ccccc1Cl)c1ccco1,–,2.82 µM (active)
NCCSC(c1ccccc1)c1ccccc1,–,1.26 µM (active)
CCCN1CCC[C@H](c2cccc(C#N)c2)C1,–,inactive
Cc1[nH]c2ccc(O)cc2c1CCN,–,inactive and 7.94 µM (active)
Oc1ccc2c3c1O[C@H]1c4oc5ccccc5c4C[C@]4(O)[C@H](C2)N(CC2CC2)CC[C@@]314,–,inactive
COc1ccc2c(c[n+](C)c3c4cc5c(cc4ccc23)OCO5)c1OC,–,10 µM (active)
CC[C@@H]1CN2CCc3cc(OC)c(OC)cc3[C@H]2C[C@@H]1C[C@@H]1NCCc2cc(O)c(OC)cc21,–,inactive
Cc1cc(OCc2ccc([N+](=O)[O-])cc2)c2c3c(c(=O)oc2c1)CCCC3,–,0.708 µM (active)
CCOC(=O)Cn1cc(C(=O)c2ccccc2F)c2ccccc21,–,3.55 µM (active)
O=[N+]([O-])O[C@H]1CO[C@H]2[C@H]1OC[C@@H]2O[N+](=O)[O-],–,inactive
CN1[C@@H]2CC[C@H]1CC(O)C2 (stereo not given in full),12.6% [at 25.6 µM] (inactive),–
COc1ccc(CNC(=O)/C=C\c2ccc3[nH]cc(CCN(C)C)c3c2)cc1,–,inactive
COc1ccc2c(c1OC)CN1CCc3cc4c(cc3[C@H]1C2)OCO4,–,1.26 µM (active)
CCc1ccccc1NC(=S)NC1CC2CCC(C1)N2Cc1ccco1 (stereo not given),–,inactive
Cc1ncc([N+](=O)[O-])n1CCN=[N+]=[N-],21.1% [at 11.4 µM] (inactive),–
C[C@@]12CC[C@H]3[C@@H](CC[C@@H]4C[C@H]5S[C@H]5C[C@]43C)[C@H]1CC[C@H]2O,–,0.0631 µM (active)
CS(=N)(=O)CC[C@@H](N)C(=O)O (stereo not given in full),–,inactive
CCCCc1ccc(C(=O)O)nc1,–,inactive
CCN1CCN(Cc2cc(OC)c(OC)cc2[N+](=O)[O-])CC1,–,inactive
CCCN1CCC[C@@H]2Cc3nc(N)ncc3C[C@H]21,–,inactive
CCNC(C)(C)[C@@H](SS)c1ccc(Br)cc1,-70.9% [at 11.4 µM] (inactive),–
C[C@@H]1CC[C@@H]2N(C1)C[C@H]1[C@@](O)([C@H](O)C[C@]3(O)[C@H]4CC[C@H]5[C@]6(O)O[C@]4(C[C@]13O)[C@@]5(C)CC[C@@H]6O)[C@@]2(C)O,1.59% [at 11.4 µM] (inactive),–
c1csc(CN2CC3(CCNCC3)C2)n1,–,inactive

SMILES,"activity, negative = inhibition",AC50
COc1cccc2c1[C@H](CO)N1[C@H](C#N)[C@@H]3C[C@H](C(=O)O)[C@@H]([C@@H]1C2)N3C,11.2% [at 11.4 µM] (inactive),–
CC[C@]1(c2cccc(O)c2)CCCCN(C)C1,16.1% [at 25.6 µM] (inactive),–
N#CCCCC[N+]12CN3CN(CN(C3)C1)C2,19.8% [at 11.4 µM] (inactive),–
COC(=O)C1=CCCN(C)C1,–,inactive
CC(C)N(CC[C@@](C(N)=O)(c1ccccc1)c1ccccn1)C(C)C,–,inactive
O=C1C=C2C=C[C@H]3C[C@@]2(O1)[C@H]1CCCCN31,–,inactive
NC[C@@H](O)CSP(=O)(O)O,8.63% [at 11.4 µM] (inactive),–
CS(=O)(=O)Nc1ccc(Cc2noc(-c3ccc4[nH]cc(CCN)c4c3)n2)cc1,–,15.8 µM (active)
CN(C)C(=O)Oc1ccc[n+](C)c1,–,inactive
OC(c1ccccc1)(c1ccccc1)C1CCNCC1,–,inactive
COc1cc([C@H]2c3cc4c(cc3[C@@H](O)[C@@H]3COC(=O)[C@H]23)OCO4)cc(OC)c1OC,–,10 µM (active)
C[N+]1(C)CCO[C@](O)(c2ccc(-c3ccc([C@]4(O)C[N+](C)(C)CCO4)cc3)cc2)C1,–,inactive
CC[C@@]1(c2ccc(N)cc2)CCC(=O)NC1=O,–,inactive
CC(C)(C)NC[C@H](O)c1cc(Cl)c(N)c(Cl)c1,–,inactive
NN=C(N)N,–,inactive
CCn1cc(C(=O)O)c(=O)c2cc3c(cc21)OCO3,–,inactive
Cc1cc(C(C)(C)C)cc(C)c1CC1=NCCN1,–,inactive
N[C@H](Cc1ccc(N(CCCl)CCCl)cc1)C(=O)O,–,inactive
CC[C@]1([C@H]2O[C@@H]([C@@H]3O[C@](O)(CO)[C@@H](C)C[C@H]3C)C[C@H]2C)CC[C@@H]([C@]2(C)CC[C@@]3(C[C@@H](O)[C@@H](C)[C@@H]([C@H](C)[C@H](OC)[C@H](C)C(=O)O)O3)O2)O1,–,inactive
CC(C)(C)NC[C@@H](O)COc1cccc2[nH]c(C#N)cc12,–,15.8 µM (active)
COC(=O)C1(C)C=C2C(=C(C)C(=O)C2C)CN1 (stereo not given),–,inactive
CC1(C)N(O)C(c2ccc(C(=O)O)cc2)=[N+]([O-])C1(C)C,–,inactive
CCCCC1(CCCC)C(=O)NC(=Nc2cccc(C)c2)NC1=O,–,2.24 µM (active)
O=c1cccc2n1CC1CNC[C@H]2C1,–,inactive

SMILES,"activity, negative = inhibition",AC50
NC(N)=NCCN=C(N)N,-3.51% [at 11.4 µM] (inactive),–
C=CCN1CCC2(C)c3cc(O)ccc3C[C@H]1[C@H]2C,–,inactive
N[C@@H](Cc1ccccc1)P(=O)(O)O,-2.53% [at 11.4 µM] (inactive),–
C=CCN1C[C@@H](C)N([C@H](c2ccc(C(=O)N(CC)CC)cc2)c2cccc(OC)c2)C[C@H]1C,–,inactive
CN1[C@H]2CC(=O)C[C@@H]1[C@@H](O)C2,–,inactive
COc1ccn(C)c(=O)c1C#N,–,inactive
CC(C)[N+](C)(CCC(C(N)=O)(c1ccccc1)c1ccccc1)C(C)C,-4.45% [at 25.6 µM] (inactive),–
Cc1cc(OCC(=O)OC(C)C)c2c3c(c(=O)oc2c1)CCCC3,–,3.55 µM (active)
C[C@]12CC[C@H](O)C[C@@H]1CC[C@H]1[C@H]2CC[C@]2(C)[C@H](C(=O)CO)CC[C@@H]12,–,inactive
NC[C@H](O)c1cc(O)c(O)cc1F,–,inactive
CCN(CC)C1=NC(=[N+](CC)CC)c2ccccc21,–,inactive
C[C@]12CC[C@H](O)C[C@@H]1CC[C@H]1[C@H]2CC[C@]2(C)C(=O)CC[C@@H]12,–,inactive
Fc1ccccc1CCNCc1cccc(Cl)c1Cl,–,0.631 µM (active)
Cc1ccc(N(C)C(=O)Oc2cccc3ccc(C)nc23)cc1,–,7.94 µM (active)
NO,–,inactive
O=C(CCCN1CCC(n2c(=O)[nH]c3ccccc32)CC1)c1ccc(F)cc1,–,inactive
CCCN1CCO[C@@H]2c3cc(O)ccc3OC[C@@H]21,–,10 µM (active)
c1ccc(CN2CCCC3(CCNCC3)C2)cc1,–,inactive
CN1CCc2cc(O)cc3c2[C@H]1Cc1ccc(O)c(O)c1-3,–,inactive
Cc1ccccc1-c1nc(CS(=O)CC(=O)N2CCC3(CC2)OCCO3)c(C)o1 (stereo not given),–,10 µM (active)
CN1CCC2(CC1)CCN(C(=O)Oc1ccccc1)CC2,–,inactive
CC(C)CN1CC[C@@]2(CCCN(C(=O)Oc3ccccc3)C2)C1,–,inactive
CNCCc1cnc[nH]1,–,inactive
